{"source": "paper PMC4336329", "about": "(PLoS ONE, 2015)", "note": "Among all 310,000 compounds or so, about 14,000 (4.5%) showed an effect of 50% or more. Effects have a minus sign here. Only a selection was taken, and strong results are over-represented in it overall.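 Also: peak tail current of the secondary pulse compared with the same well before compound.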", "data": [{"target": "human ether-à-go-go-related gene (hERG) potassium channel (human, UniProt Q12809)", "sequence (Q12809 whole entry, looked up)": "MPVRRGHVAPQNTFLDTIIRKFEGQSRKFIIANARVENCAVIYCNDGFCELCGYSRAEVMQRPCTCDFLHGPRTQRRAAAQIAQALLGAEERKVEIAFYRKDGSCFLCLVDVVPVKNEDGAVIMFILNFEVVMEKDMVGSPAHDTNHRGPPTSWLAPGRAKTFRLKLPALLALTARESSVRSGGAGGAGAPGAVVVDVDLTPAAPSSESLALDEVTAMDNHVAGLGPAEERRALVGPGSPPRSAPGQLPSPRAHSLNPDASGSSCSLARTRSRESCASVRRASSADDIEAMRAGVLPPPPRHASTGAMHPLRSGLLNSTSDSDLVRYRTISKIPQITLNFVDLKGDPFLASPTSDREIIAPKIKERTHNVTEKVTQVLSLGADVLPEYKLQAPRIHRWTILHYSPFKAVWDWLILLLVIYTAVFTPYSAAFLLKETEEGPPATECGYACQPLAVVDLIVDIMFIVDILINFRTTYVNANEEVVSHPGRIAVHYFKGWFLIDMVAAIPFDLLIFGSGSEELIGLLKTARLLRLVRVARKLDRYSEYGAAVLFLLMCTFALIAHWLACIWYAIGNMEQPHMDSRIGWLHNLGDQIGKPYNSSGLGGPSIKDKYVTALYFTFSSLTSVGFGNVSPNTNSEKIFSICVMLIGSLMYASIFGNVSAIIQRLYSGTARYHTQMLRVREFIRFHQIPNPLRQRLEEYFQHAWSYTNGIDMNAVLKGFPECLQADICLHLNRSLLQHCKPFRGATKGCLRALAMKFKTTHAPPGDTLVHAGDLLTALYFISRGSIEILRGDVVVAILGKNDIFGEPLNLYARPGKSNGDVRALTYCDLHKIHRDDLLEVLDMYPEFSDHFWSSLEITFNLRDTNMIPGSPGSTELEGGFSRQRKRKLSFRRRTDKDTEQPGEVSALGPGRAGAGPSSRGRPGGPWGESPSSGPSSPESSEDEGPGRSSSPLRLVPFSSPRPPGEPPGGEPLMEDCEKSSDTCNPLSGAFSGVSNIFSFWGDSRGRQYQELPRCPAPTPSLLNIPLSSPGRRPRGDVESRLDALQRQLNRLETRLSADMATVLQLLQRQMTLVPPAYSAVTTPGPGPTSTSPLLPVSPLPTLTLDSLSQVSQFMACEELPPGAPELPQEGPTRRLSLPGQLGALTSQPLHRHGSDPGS", "experiment": "primary screen, population patch clamp on CHO cells stably expressing hERG; higher = less effect of the substance", "units": {"hERG current change (%, negative = inhibition) at 10uM": "%"}, "values": [{"smiles": "Fc1ccc(C2NCCn3cccc32)cc1.O=C(O)/C=C/C(=O)O", "note": "(stereo not drawn)", "hERG current change (%, negative = inhibition) at 10uM": -3.11}, {"smiles": "COc1cc(C(=O)NCCCN(C)C)ccc1OCC(=O)Nc1cccc(C(F)(F)F)c1", "hERG current change (%, negative = inhibition) at 10uM": -59.1}, {"smiles": "O=C(c1ccc(-c2cccc(Cl)c2)o1)N1CCN(c2ccc([N+](=O)[O-])cc2)CC1", "hERG current change (%, negative = inhibition) at 10uM": -58.9}, {"smiles": "O=C(NCCN1CCOCC1)c1c(O)nc2ccccn2c1=O", "hERG current change (%, negative = inhibition) at 10uM": 10.9}, {"smiles": "Cc1ccc(N2CC(C(=O)N3CCCCCC3)CC2=O)cc1", "note": "(stereo not drawn)", "hERG current change (%, negative = inhibition) at 10uM": 11.5}, {"smiles": "CCCS(=O)(=O)N1CCC(C(=O)NCCc2ccccc2)CC1", "hERG current change (%, negative = inhibition) at 10uM": 1.42}, {"smiles": "O=C1CC(c2cccc(Cl)c2)CC(O)=C1C=NC1CCCC1", "note": "(stereo not drawn)", "hERG current change (%, negative = inhibition) at 10uM": -59.8}, {"smiles": "O=c1[nH]c(O)c(/C=C2\\C=Nc3ccccc32)[nH]1", "hERG current change (%, negative = inhibition) at 10uM": 20.9}, {"smiles": "Cc1sc(-c2c(C#N)c(N)nc3c2CCCCCC3)cc1[N+](=O)[O-]", "hERG current change (%, negative = inhibition) at 10uM": -4.1}, {"smiles": "CC1CCN(CCCn2c(SCC(=O)Nc3ccccc3Cl)nc3ccccc3c2=O)CC1", "hERG current change (%, negative = inhibition) at 10uM": -70.8}, {"smiles": "COCCn1c(C)cc2c(c1=O)C(c1ccco1)C(C#N)=C(N)O2", "note": "(stereo not drawn)", "hERG current change (%, negative = inhibition) at 10uM": 12.7}, {"smiles": "CCOC(=O)c1c(NC(=O)CSc2nc3ccc(C)cc3[nH]2)sc2c1CC(C)(C)NC2(C)C", "hERG current change (%, negative = inhibition) at 10uM": -44.3}, {"smiles": "C/C(=N/NS(=O)(=O)c1ccc(C)cc1C)c1ccc2c(c1)OCO2", "hERG current change (%, negative = inhibition) at 10uM": -2.58}, {"smiles": "Cc1csc(SCC(=O)NC2CCCCC2)n1", "hERG current change (%, negative = inhibition) at 10uM": -1.79}, {"smiles": "COc1ccc([C@@H]2CC=C(C(=O)O)CN2S(=O)(=O)c2ccc(Cl)cc2)cc1", "hERG current change (%, negative = inhibition) at 10uM": 7.54}, {"smiles": "Cn1c(=NC(=O)CS(=O)(=O)c2ccccc2)sc2cc([N+](=O)[O-])ccc21", "hERG current change (%, negative = inhibition) at 10uM": -36.5}, {"smiles": "Cc1cc(N2CCOCC2)n2nc(C)c(-c3ccc(Cl)cc3)c2n1", "hERG current change (%, negative = inhibition) at 10uM": 8.58}, {"smiles": "Nc1ccc(N=Nc2ccccc2)c2cccnc12", "hERG current change (%, negative = inhibition) at 10uM": 17.2}, {"smiles": "COc1ccc(Cl)cc1C(=O)OCC(=O)Nc1cccnc1Cl", "hERG current change (%, negative = inhibition) at 10uM": 15.8}, {"smiles": "O=C(NCCN1CCN(c2ccccc2)CC1)c1cccc(Br)c1", "hERG current change (%, negative = inhibition) at 10uM": -60.2}, {"smiles": "COc1ccc(CCN2CC(C(=O)NCCc3ccc(C(F)(F)F)cc3)CCC2=O)cc1", "note": "(stereo not drawn)", "hERG current change (%, negative = inhibition) at 10uM": -46.8}, {"smiles": "CN1CCN(C(=O)/C=C/c2ccccc2)CC1", "hERG current change (%, negative = inhibition) at 10uM": 4.5}, {"smiles": "Cc1ccc(C(=O)OCc2nnc(-c3ccccc3)o2)s1", "hERG current change (%, negative = inhibition) at 10uM": -7.37}, {"smiles": "O=C(C1=NN[C@@H]2C(=O)N(c3cccc(F)c3)C(=O)[C@H]12)C(c1ccccc1)c1ccccc1", "hERG current change (%, negative = inhibition) at 10uM": -19.2}, {"smiles": "CCN(CC)CCN(C(=O)c1cc2ccccc2cc1OC)c1nc2ccc(F)cc2s1.Cl", "hERG current change (%, negative = inhibition) at 10uM": -11.8}, {"smiles": "CCOC(=O)C1CCCN(C(=O)c2cc(S(=O)(=O)N3CCCCCC3)ccc2OC)C1", "note": "(stereo not drawn)", "hERG current change (%, negative = inhibition) at 10uM": -17.4}, {"smiles": "Cc1ccc(C(=O)N/C(=C\\c2cccs2)C(=O)NCCc2ccccn2)cc1C", "hERG current change (%, negative = inhibition) at 10uM": -1.92}, {"smiles": "Cc1cc(C)c(CN2CCC(n3nccc3NC(=O)c3ccccc3Cl)CC2)cc1C", "hERG current change (%, negative = inhibition) at 10uM": -50.8}, {"smiles": "CCOC(=O)C1(CCc2ccccc2)CCN(Cc2ccc(C(=O)OC)cc2)CC1", "hERG current change (%, negative = inhibition) at 10uM": -91.8}, {"smiles": "COc1nc(OC)nc(N2CCC(NC(=O)C(Cc3ccc(C(C)C)cc3)NC(C)=O)CC2)n1", "note": "(stereo not drawn)", "hERG current change (%, negative = inhibition) at 10uM": 5.87}, {"smiles": "COc1ccc(C)cc1NC(=O)C(=O)NNC(=O)c1ccco1", "hERG current change (%, negative = inhibition) at 10uM": 17.6}, {"smiles": "CC(C)C(NC(=O)c1ccccc1NC(=O)c1ccco1)C(=O)O", "note": "(stereo not drawn)", "hERG current change (%, negative = inhibition) at 10uM": -14.1}, {"smiles": "O=c1cc(O)c2c(=O)n(-c3ccccc3)c3c(c2o1)CCCCC3", "hERG current change (%, negative = inhibition) at 10uM": -0.822}, {"smiles": "Cc1ccc(-n2cc(CN(C)Cc3nccn3C)c(-c3ccc(F)cc3)n2)cc1", "hERG current change (%, negative = inhibition) at 10uM": -37.6}, {"smiles": "CN(Cc1ccccc1)C(=O)CCC1CCN(C(=O)c2ccccc2C(F)(F)F)CC1", "hERG current change (%, negative = inhibition) at 10uM": 8.38}, {"smiles": "Cc1cc(N(CN2CCCC2=O)C(=O)c2ccc(OC(C)C)cc2)no1", "hERG current change (%, negative = inhibition) at 10uM": -2.94}, {"smiles": "CC(C)NC(=O)CSc1nnc(COc2ccccc2Cl)o1", "hERG current change (%, negative = inhibition) at 10uM": 9.76}, {"smiles": "NNc1nc2c(Cl)ccc(Cl)c2s1", "hERG current change (%, negative = inhibition) at 10uM": 18.6}, {"smiles": "O=[N+]([O-])c1cc(CN2CCCC2)ccc1Sc1ccc(Cl)cc1", "hERG current change (%, negative = inhibition) at 10uM": -93.8}, {"smiles": "Cc1sc2ncnc(SCC(=O)NC(=O)c3cccn3C)c2c1C", "hERG current change (%, negative = inhibition) at 10uM": 10.8}, {"smiles": "COc1ccc(C(C(=O)NC2CCCC2)N(C(=O)c2ccoc2C)c2cc(C)cc(C)c2)cc1", "note": "(stereo not drawn)", "hERG current change (%, negative = inhibition) at 10uM": -10.9}, {"smiles": "O=C(c1ccc(CNS(=O)(=O)c2ccccc2)cc1)N1CCC2(CC1)OCCO2", "hERG current change (%, negative = inhibition) at 10uM": -4.16}, {"smiles": "COc1ccccc1N1CCN(C2CCCN(C(=O)CCn3cncn3)C2)CC1", "note": "(stereo not drawn)", "hERG current change (%, negative = inhibition) at 10uM": 13}, {"smiles": "Cc1ccc(CNC(=O)C2CCN(S(=O)(=O)c3ccc(Br)s3)CC2)cc1", "hERG current change (%, negative = inhibition) at 10uM": 3.77}, {"smiles": "CC(=O)c1ccc(S(=O)(=O)N2CCC3(CC2)CC(=O)c2ccccc2O3)cc1", "hERG current change (%, negative = inhibition) at 10uM": -42.6}, {"smiles": "O=S(=O)(c1cccc(F)c1)N1CCN(C(=S)NCc2ccccc2)CC1", "hERG current change (%, negative = inhibition) at 10uM": -0.89}, {"smiles": "CCN1CCN(c2c(C(=O)c3ccc(OC)cc3)cnc3ccccc23)CC1", "hERG current change (%, negative = inhibition) at 10uM": -80.3}, {"smiles": "Cc1ccc(N2C(=O)CC(Sc3cccs3)C2=O)cc1", "note": "(stereo not drawn)", "hERG current change (%, negative = inhibition) at 10uM": 12}, {"smiles": "CC(=O)N(C)c1ccc(N2CCOCC2)c2c1C(=O)c1ccccc1C2=O", "hERG current change (%, negative = inhibition) at 10uM": -0.974}, {"smiles": "COc1ccc(C(CCNCc2ccc(OC(C)C)cc2)c2ccccc2OC)cc1", "note": "(stereo not drawn)", "hERG current change (%, negative = inhibition) at 10uM": -76}, {"smiles": "Cc1cccn2c(=O)c3cc(C(=O)NC4CCCCC4C)n(C)c3nc12", "note": "(stereo not drawn)", "hERG current change (%, negative = inhibition) at 10uM": 13.7}, {"smiles": "Cc1ccc2c(c1)C1CN(C)CCC1N2C(=O)CCCN1C(=O)c2cccc3cccc(c23)C1=O", "note": "(stereo not drawn)", "hERG current change (%, negative = inhibition) at 10uM": -57.4}, {"smiles": "Cc1cc([N+](=O)[O-])nn1CCCC(=O)NCc1ccc(F)cc1", "hERG current change (%, negative = inhibition) at 10uM": -0.962}, {"smiles": "CN1CCCN(Cc2nc(-c3ccc(Cl)cc3)no2)CC1", "hERG current change (%, negative = inhibition) at 10uM": -72.6}, {"smiles": "COc1ccc(-c2nc(CSCC(=O)NC3CCN(Cc4ccccc4)CC3)c(C)o2)cc1OC", "hERG current change (%, negative = inhibition) at 10uM": -40.9}, {"smiles": "CCN(CC)CCNC(=O)c1cc(Sc2nnc(C)s2)nc2ccccc12", "hERG current change (%, negative = inhibition) at 10uM": -45.3}, {"smiles": "O=C(NCCCN1CCN(c2cccc(Cl)c2)CC1)c1ccc(N2CCCC2=O)cc1", "hERG current change (%, negative = inhibition) at 10uM": -26.4}]}]}
